# ASK1 primary = inhibitors of human ASK1 kinase; Q99683; AlphaScreen MKK6 phosphorylation by ASK1, luminescence; inhibition, % at 7.44 µM; 0.99% of 22,000 active; AID 1159602; in the data active means inhibition above about 35%
# Target sequence (Q99683 whole entry, looked up): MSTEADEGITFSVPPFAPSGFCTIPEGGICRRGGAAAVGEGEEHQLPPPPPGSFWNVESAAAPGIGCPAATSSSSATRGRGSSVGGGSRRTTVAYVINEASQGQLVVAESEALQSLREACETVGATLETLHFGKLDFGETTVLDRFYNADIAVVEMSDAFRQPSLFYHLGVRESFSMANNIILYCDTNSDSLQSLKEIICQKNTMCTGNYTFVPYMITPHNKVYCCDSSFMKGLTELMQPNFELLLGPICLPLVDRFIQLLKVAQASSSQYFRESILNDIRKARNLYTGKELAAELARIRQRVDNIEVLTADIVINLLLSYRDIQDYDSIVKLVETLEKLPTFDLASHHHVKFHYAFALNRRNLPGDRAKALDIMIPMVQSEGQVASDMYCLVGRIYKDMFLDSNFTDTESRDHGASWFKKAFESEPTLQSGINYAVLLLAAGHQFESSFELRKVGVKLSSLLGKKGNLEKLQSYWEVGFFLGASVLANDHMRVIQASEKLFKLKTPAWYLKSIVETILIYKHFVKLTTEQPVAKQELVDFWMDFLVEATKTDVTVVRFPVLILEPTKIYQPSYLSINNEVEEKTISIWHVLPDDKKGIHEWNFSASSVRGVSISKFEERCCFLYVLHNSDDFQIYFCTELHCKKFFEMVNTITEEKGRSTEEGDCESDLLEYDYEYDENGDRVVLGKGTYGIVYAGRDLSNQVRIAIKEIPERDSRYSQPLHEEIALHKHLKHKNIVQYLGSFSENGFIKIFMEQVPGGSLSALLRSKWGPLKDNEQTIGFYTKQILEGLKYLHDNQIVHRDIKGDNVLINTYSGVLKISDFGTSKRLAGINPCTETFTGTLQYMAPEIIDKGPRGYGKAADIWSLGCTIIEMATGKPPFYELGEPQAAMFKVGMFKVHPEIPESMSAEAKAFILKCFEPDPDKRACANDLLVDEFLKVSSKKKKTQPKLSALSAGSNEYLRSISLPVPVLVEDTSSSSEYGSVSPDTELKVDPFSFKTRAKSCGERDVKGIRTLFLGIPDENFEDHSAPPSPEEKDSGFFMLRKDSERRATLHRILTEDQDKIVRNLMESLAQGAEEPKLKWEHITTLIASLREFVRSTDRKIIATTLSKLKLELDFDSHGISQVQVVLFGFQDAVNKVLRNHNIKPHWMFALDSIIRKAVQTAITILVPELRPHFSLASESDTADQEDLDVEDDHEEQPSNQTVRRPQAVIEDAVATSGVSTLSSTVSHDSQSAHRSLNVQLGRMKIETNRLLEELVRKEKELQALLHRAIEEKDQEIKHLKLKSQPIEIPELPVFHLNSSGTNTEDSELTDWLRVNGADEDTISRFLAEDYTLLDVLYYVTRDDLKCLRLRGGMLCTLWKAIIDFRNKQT
# ULK1 primary = human ULK1 kinase inhibition, primary screen; O75385; AlphaScreen Atg13 phosphorylation by ULK1, luminescence; inhibition, % at 5.96 µM; 1.9% of 30,000 active; AID 1259251; in the data active means inhibition above about 43%
# A number is an active result; n = inactive; x = no result given. Most compounds without a hit are left out; they make up all but 2.4% or so of the library.
SMILES,ASK1 primary,ULK1 primary
O=C(NCc1ccc(-c2cn[nH]c2)cc1)C1COc2ccccc2O1 (centres undefined),n,n
Cc1ncn(-c2ccc(Nc3ncc4cccc(-c5cnn(C(C)C)c5)c4n3)cc2)n1,n,66
CCN(CC)C(=O)C1CCCN(c2cc(C(=O)Nc3ccc(N4CCOCC4)cc3)ccn2)C1 (centres undefined),n,60
COc1ccc(C(=O)c2oc3ccc(NC(=O)c4ccc(OC)c(OC)c4)cc3c2C)cc1,x,n
O=C1CCCN1CCCNc1nc(Nc2ccncc2)nc2nc[nH]c12,n,55
c1nc2nc(N3CCOCC3)nc(NC3CC3)c2[nH]1,n,n
CC(C)NC(=O)c1cccc(NC(=O)Nc2ccc(-c3cn[nH]c3)cc2)c1,n,n
O=C(O)Cc1ccc(Nc2nccc(-c3ccccc3)n2)cc1,n,n
O=C1CCCN1CCCNc1ccnc(NCCCN2CCCC2=O)n1,n,n
CNC(=O)c1ccccc1Nc1cc(NC(=O)Cc2ccccc2F)ncc1C(F)(F)F,n,53.0
O=C(Nc1cnn(-c2cccc(C(=O)Nc3ccc(N4CCOCC4)cc3)c2)c1)Nc1ccccc1Cl,n,n
CS(=O)(=O)Nc1ccc(-c2ccnc(Nc3ccc(N4CCOC4=O)cc3)n2)cc1,n,70
CN1Cc2cccc(Nc3cc(Nc4cccc5c4C(=O)N(C)C5)c(C(F)(F)F)cn3)c2C1=O,n,n
COc1cc(N2CCOCC2)ccc1Nc1cc(Nc2cccnc2)c(C(F)(F)F)cn1,n,n
Fc1cc(N2CCOCC2)ccc1Nc1nccc(-c2cncc(N3CCOCC3)c2)n1,n,n
CNC(=O)c1ccccc1Nc1cc(Nc2ccc(C(=O)N(C)C)cc2OC)ncc1C(F)(F)F,n,88
FC(F)(F)c1ccc(Nc2nc(NCCOc3ccccc3)c3ncn(C4CCCCC4)c3n2)cc1,n,n
CCN(CC)C(=O)C1CCCN(c2nc(Nc3ccc(N4CCOCC4)cc3)c3ncn(C4CCCCC4)c3n2)C1 (centres undefined),n,n
O=C(Nc1ccc2[nH]ncc2c1)C1CCCN(C(=O)C(O)c2ccc(Br)cc2)C1 (centres undefined),n,n
Cc1nc(Nc2cc(Nc3ccccc3S(=O)(=O)NC(C)C)c(C(F)(F)F)cn2)cc(-c2cncnc2)n1,n,45
O=C(Nc1ccc2nc(-c3ccco3)c(-c3ccco3)nc2c1)N1CCCC1,x,67
Cc1cc(-c2ccc(N=Nc3c(S(=O)(=O)O)cc4cc(S(=O)(=O)O)cc(N)c4c3O)c(C)c2)ccc1N=Nc1c(S(=O)(=O)O)cc2cc(S(=O)(=O)O)cc(N)c2c1O,x,80.9
OCc1ccccc1Nc1ccnc(Nc2ccc(N3CCOCC3)cc2)c1,n,n
Oc1ccc(CCNc2nc(Nc3ccc4ncccc4c3)nc3c2ncn3-c2ccsc2)cc1,n,n
O=C(Cc1ccc2c(c1)OCO2)Nc1cc(Nc2ccccc2-c2nn[nH]n2)c(C(F)(F)F)cn1,n,n
SMILES,ASK1 primary,ULK1 primary
CCN(CC)C(=O)C1CCCN(c2nc(NCc3cccnc3)c3cc(OC)c(OC)cc3n2)C1 (centres undefined),n,n
CN(C)CC(=O)Nc1cccc(CNC(=O)Nc2ccc(-c3cn[nH]c3)cc2)c1,n,96
COc1cc2nc(Oc3ccccc3)nc(Nc3ccc(N4CCOCC4)cc3)c2cc1OC,n,n
CC(C)n1cnc2c(Nc3ccc(N4CCOCC4)cc3)nc(Nc3ccc(N4CCOCC4)cc3)nc21,n,n
Cc1cc(NCCN(C(C)C)C(C)C)nc(Nc2ccc(-n3ccnc3)cc2)n1,n,n
Cc1cccc(CNC(=O)Nc2ccc(-c3cn[nH]c3)cc2)c1,n,n
CCN(CC)c1nc(Nc2ccccc2)nc(Oc2ccccc2)n1,n,n
O=C(NC1CCN(Cc2ccccc2)CC1)c1csc(NC2CCN(Cc3ccccc3)CC2)n1,n,n
Cn1c(Nc2nc(Nc3ccc(N4CCOCC4)cc3)c3[nH]cnc3n2)nc2ccccc21,n,n
O=C(NCCN1CCCCC1)c1cccc(CN(C(=O)c2nc3ccc(-c4cn[nH]c4)cc3s2)C2CC2)c1,n,n
CC(C)n1cnc2c(Nc3ccc(N4CCOCC4)cc3)nc(Nc3nccc4ccccc34)nc21,n,n
O=C1CCCN1CCn1cnc2c(NC3CCN(Cc4ccccc4)CC3)nc(Cl)nc21,n,n
Nc1nccc(-c2ccc3nc(C4COc5c(F)cccc5C4)[nH]c3c2)n1 (centres undefined),n,n
Cc1ncn(-c2ccc(Nc3ncc4cccc(-c5ccccc5)c4n3)cc2)n1,n,n
Cc1ccc(-c2cccc3cnc(Nc4ccc(C(=O)N5CCCC5)cc4)nc23)cn1,n,63.2
CC(O)c1ccc(Nc2nccc(-c3ccc(NS(C)(=O)=O)cc3)n2)cc1 (centres undefined),n,69
COc1cc(NC(=O)c2cccc(-n3cc(Nc4ccc5ccccc5n4)cn3)c2)cc(OC)c1OC,n,n
COc1cc2nc(Nc3ccc(-n4ccnc4)cc3)nc(Nc3ccc(N4CCOCC4)cc3)c2cc1OC,n,n
c1ccc(CCNc2cc(-c3cccnc3)nc(-c3ccncc3)n2)cc1,x,n
CNC(=O)c1ccccc1Nc1cc(NC(=O)Cc2cccs2)ncc1C(F)(F)F,n,46.5
Oc1c(Cl)cc(Cl)c2cccnc12,x,n
COc1ccc(CCNC(=O)c2ccnc(Nc3ccc4ncccc4c3)c2)cc1,n,n
COc1cccc(C(=O)c2oc3ccc(NC(C)=O)cc3c2C)c1,x,n
Oc1c(I)cc(I)c2cccnc12,x,51
O=C1CCCN1CCCNc1nc(Nc2ccccc2)c2[nH]cnc2n1,n,n
SMILES,ASK1 primary,ULK1 primary
O=C(NC1CC1)c1cnc(Nc2cnccn2)s1,n,n
CCN(CC)C(=O)C1CCCN(c2nc(C)cc(N)n2)C1 (centres undefined),n,n
COc1cc(NC(=O)c2cccc(-c3cccs3)c2)cc(OC)c1OC,n,n
Cc1cncc2cccc(NC3CCCNC3)c12 (centres undefined),n,72
CNC(=O)c1ccccc1Nc1cc(Nc2ccc(N3CCOCC3)cn2)ncc1C(F)(F)F,n,90.8
CNC(=O)c1ccccc1Nc1cc(Nc2ccc(N3CCOCC3)cc2C)ncc1C(F)(F)F,n,92.0
O=C(Nc1cnn(-c2cccc(CNc3ccc(N4CCOCC4)cc3)c2)c1)Nc1ccccc1Cl,n,49.4
COc1ccc(CCNc2nc(NCCCN3CCCC3=O)nc3c2ncn3C2CCCCC2)cc1,n,n
COc1cc(S(=O)(=O)Nc2ccc(-c3cn4ccc(C)nc4n3)cc2)c(C)cc1C,x,n
NC(=O)c1ccccc1Nc1nc(Nc2ccc(F)cc2)ncc1Cl,n,84.9
CS(=O)(=O)Nc1ccc(-c2ccnc(Nc3ccc(-n4ccnn4)cc3)n2)cc1,n,66
O=C1CCCN1CCCNc1nc(Nc2cccnc2)nc2nc[nH]c12,n,n
CC(C)n1cnc2c(Nc3ccc(N4CCOCC4)cc3)nc(Nc3ccccn3)nc21,n,69
CC(C)n1cnc2c(NC3CC3)nc(N3CCCC3CO)nc21 (centres undefined),n,n
c1ccc(Oc2ccc(Nc3ncnc4nc(Nc5ccccn5)[nH]c34)cc2)cc1,n,n
NC(=O)Cc1cn(-c2ccc(Oc3ccccc3)nn2)c2ccccc12,n,n
COc1cccc(CNS(=O)(=O)c2ccc(-c3ncnc4[nH]ccc34)cc2F)c1,n,n
COc1cc(Nc2ccnc(-c3ccc(C(=O)NC4CC4)cc3)n2)cc(OC)c1OC,n,45
O=C(c1cccc(Nc2ccc3[nH]ncc3c2)n1)N1CCOCC1,n,48
O=C(NC1CC1)c1ccc(-c2nc(NCc3cccc(C(F)(F)F)c3)c3ncn(-c4ccsc4)c3n2)cc1,n,n
COc1cc(Nc2nccc(NCCCN3CCCC3=O)n2)cc(OC)c1OC,n,52
